According to ChEMBL document CHEMBL3988442, “University of Dundee, Small-Polar-MMV Screening Library” (2021):
About 13,000 (27%) of roughly 48,000 compounds showed an effect of 50% or more. This is one part of the list.

system: Wolbachia pipientis; experiment: Anti-Wolbachia Cell-Based Screen; assay type: functional; parameters: scale not given: in the data most compounds retested in dose-response had high values; conditions: 5 µM

SMILES	Percent Effect
O=C(c1ccn(-c2cccc(F)c2)n1)N1CCN(CCO)CC1	-27.1%
O=C(NCCNc1ncccn1)C1CC(=O)N(CC(F)(F)F)C1 (stereo not given)	1.939%
Cc1cccc(C(C(=O)N(C)CCc2cn[nH]c2)N(C)C)c1 (stereo not given)	-40.91%
CCc1cnc(C)nc1NCCN1CCOCC1	-2.451%
CC(NC(=O)c1ccc2c(c1)COC2)c1cccc(N2CCOC2=O)c1 (stereo not given)	-4.788%
Cc1cc(NCCSc2nccn2C)n2ncnc2n1	81.57%
CN(Cc1ccsc1)C(=O)Nc1cccc(N2CCOC2=O)c1	1.632%
Cc1noc([C@H]2COC[C@H]3CN(C(=O)Cc4ccc(F)cc4)C[C@H]32)n1	-6.311%
CCS(=O)(=O)CC(=O)Nc1cccc2c1CN(CC(C)C)C2	-13.69%
O=S(=O)(C1CC1)N1CCOC2(CCCN(c3cccc(F)c3)C2)C1 (stereo not given)	7.053%
O=C(CC1CC1)N1CCC2(COCc3cnc(-c4ccccc4)nc32)C1 (stereo not given)	-2.156%
CN1CCCN(C[C@@H]2CN(C(=O)CCC3CCCC3)C[C@@H]2CO)CC1	0.9084%
CCS(=O)(=O)N1CCc2ccc(NC(=O)Nc3ccccc3)cc21	185.4%
COc1ccc(CC(=O)N2CCCC2Cn2cc(C)cn2)cc1OC (stereo not given)	112.4%
O=C(O)C(F)(F)F.O=C(c1cnccn1)N1C[C@@H]2CCN(c3cccnc3)C[C@@H]2C1	-9.697%
N#Cc1ccc(N2CCCN(CC(=O)N3CCNC(=O)C3)CC2)cc1	-15.62%
OC(CN1CCC(c2ccn[nH]2)CC1)c1ccc(F)cc1 (stereo not given)	112.6%
C[C@@H]1CN(C(=O)CCc2nncn2C)CC[C@@]1(O)C1CCC1	-5.246%
Cl.c1nc(N2CCOCC2)ncc1-c1cncn1CCCN1CCCCC1	140.4%
Cc1cc(Cl)ccc1-n1ncc(C(=O)N(C)CCc2ccccn2)c1N	185.4%
COC(=O)c1ccc(NCc2csc(C)n2)cc1Cl	105.1%
CCC(=O)N1CCN(C(=O)NC2CCc3ccccc3C2)CC1 (stereo not given)	-5.895%
CCCS(=O)(=O)N1CCC2(CC1)COCCN(C(C)=O)C2	-12.8%
CCc1ncc2c(n1)CN(CC1CCCCO1)CC2 (stereo not given)	-28.59%
NCc1cn(-c2ccccc2C(=O)NCc2ccccc2Cl)cn1	137.2%

SMILES	Percent Effect
Cl.Cl.O=C([C@@H]1CSCN1)N1CC2(CCNCC2)c2cc(Cl)ccc21	111%
CC(C)CN1C[C@@H]2OCC(=O)N(Cc3nccn3C)[C@@H]2C1	0.1712%
Cc1cccc(-c2nc(CN3CCOCS3(=O)=O)c(C)o2)c1	4.701%
Cc1noc(C)c1Cc1nc(C2CC2)no1	-12.44%
CN(Cc1cc(Br)cn1C)C(=O)c1cscn1	4.085%
CCCS(=O)(=O)N1CCOC2(CCCN(c3ncc(F)cn3)C2)C1 (stereo not given)	-2.367%
COc1ccc(NC(=O)Nc2cnc(N3CCN(C)CC3)nc2)cc1Cl	89.39%
CC(C)NC(=O)C1CN(C(=O)c2cccs2)CC12CCOCC2 (stereo not given)	-10.16%
Cn1nc(C2CCCN2)c2c(C(=O)NCC(F)(F)F)cc(C3CC3)nc21 (stereo not given)	125.9%
CN(Cc1ccccc1)CC(C)(C)NC(=O)c1ccc(C(N)=O)cn1	12.65%
COc1ccc(C)cc1CC(=O)NC(CC(=O)O)c1ccc(F)cc1 (stereo not given)	6.211%
CNC1CCN(C2CCN(c3ccc(-c4ccco4)cc3)CC2)CC1	-8.193%
O=C(c1cnccn1)N1CCCC2(CCCN2Cc2cccnc2)C1 (stereo not given)	8.648%
O=S1(=O)CCCN1Cc1coc(-c2cccs2)n1	4.552%
COc1ccc2c(c1)ncn2C[C@]1(O)CCCN2CCCC[C@@H]21	108.1%
Cc1cccc(CN2CCc3[nH]nc(C(=O)N4CCNC(=O)C4)c3C2)n1.O=C(O)C(F)(F)F	-67.35%
O=C(Nc1ccc(-n2cccn2)cc1)N1CCOCC(O)C1 (stereo not given)	0.445%
COc1ccc(-n2ccc(C(=O)NCCN3CCCCCC3)n2)cc1	92.28%
Cc1cc(CN2CCCC2c2noc(C)n2)no1 (stereo not given)	-4.781%
CS(=O)(=O)NC[C@]12COC[C@H]1CN(C(=O)c1cnccn1)C2	-1.744%
CCCC(=O)NCCc1cc(N2CCN(C(C)=O)CC2)nc(C2CC2)n1	96.87%
c1ccc(-c2nnc3n2CCN(c2nc(C4CC4)ns2)C3)cc1	-0.2636%
Cn1nnnc1SCCNC1CCN(c2ccc3c(c2)OCO3)CC1	-18.49%
Cc1cc(C(F)(F)F)nc(C2COCCN2S(C)(=O)=O)n1 (stereo not given)	108.9%
Cc1nc(C2CCCN(C(=O)c3cccc4c3OCO4)C2)no1 (stereo not given)	12.92%

SMILES	Percent Effect
O=C1CN(C(=O)C2CCOCC2)CCN1Cc1ccc(Cl)cc1	-5.322%
COc1c(CNCc2cccnc2OC(C)C)c(C(C)C)nn1C	2.472%
O=C(C1CC1)N1CCC(O)(CN2CCN(c3ccccc3)CC2)C1 (stereo not given)	101.1%
Cc1ccc(N2CCOCC3(CCCN(c4ncc(F)cn4)C3)C2)nn1 (stereo not given)	110.3%
Nc1ncncc1-c1noc([C@@H]2CCCN2CC2CC2)n1	-1.832%
COc1cc2c(nn1)CCN(Cc1noc(-c3ccccc3)n1)C2	-2.709%
COc1ccc(-n2c(SCC(=O)O)nnc2-c2cn[nH]c2)cc1	-10.86%
CCCn1ccnc1SCC(=O)NC(Cc1ccccc1)C(C)=O (stereo not given)	22.6%
COCCN(CCOC)C(=O)c1cc(F)cc2[nH]cnc12	18.56%
COCc1nn(CC2CC2)c2c1CN(Cc1cncn1C)CC2.O=C(O)C(F)(F)F	-13.43%
Nc1nc2c(c(NC3CCCC3)n1)CCN(C(=O)C1CCOC1)CC2 (stereo not given)	4.82%
Cc1occc1C(=O)N1C[C@H](Oc2ccccn2)[C@H]2OCCC[C@H]21.O=C(O)C(F)(F)F	-5.077%
Cc1nccn1CCN(C)C(=O)c1cn(CC2CCCCC2)nn1	121.2%
CCN1CC2(CCN(CC3CCCO3)CC2)OC1=O (stereo not given)	-23.86%
Cc1cccc(C2CCCN2S(=O)(=O)N(C)C)n1 (stereo not given)	98.12%
Cc1cccnc1CC(C)N(C)C(=O)c1ccoc1C (stereo not given)	-11.81%
COc1cc(N(C)Cc2cc(C(C)(C)C)n[nH]2)ncn1	-14.87%
Cc1ccccc1OCC(=O)NCC(c1ccc(N(C)C)cc1)N(C)C (stereo not given)	129.5%
COc1ccc(CN(C)C2CCN(S(C)(=O)=O)CC2)c2cccnc12	1.454%
CN(C)c1cc2c(nn1)CCN(C(=O)c1cc3ccccc3o1)C2	1.758%
Cn1nc(-c2ccccc2NC(=O)c2cncc(Br)c2)ccc1=O	-4.851%
CCc1ccc(CN2CCC3(CC(C(=O)NCC(C)C)=NO3)C2)o1 (stereo not given)	102%
CN(C(=O)c1cnc(N2CCOCC2)nc1)C1Cc2ccccc2C1	-2.733%
NCC1(CN2CCOCC2)CCCCC1	7.377%
CCSc1ccc(C(=O)Nc2c(C)nn(C(C)C)c2C)cn1	10.44%

SMILES	Percent Effect
CN1CCC2(CCN(Cc3nccs3)CC2)C1=O.O=C(O)C(F)(F)F	4.782%
Cc1cc(Cl)ccc1NCc1cnn(C2CCS(=O)(=O)C2)c1 (stereo not given)	23.97%
CS(=O)(=O)N1CCc2[nH]cnc2C12CCN(C(=O)c1cccnc1)CC2	-96.76%
CC(C)Cn1cncc1CNC(=O)c1cccc(CC2CCNCC2)c1	4.276%
COCCN1CCc2onc(C(c3ccccc3)c3ccccc3)c2C1	19.48%
CC(Cn1cncn1)NCc1nncn1C1CCCCC1 (stereo not given)	-14%
O=C(NCc1cccc(N2CCCCC2=O)c1)[C@@H](O)c1ccccc1	-1.556%
Cc1nnc(NC(=O)NCCCN2CCC(C(N)=O)CC2)s1	105%
CSc1nccc(NCc2cc3n(n2)CCCN(S(C)(=O)=O)C3)n1	18.18%
COCCCC1(CO)CCCN(CCc2ccccc2)C1 (stereo not given)	-12.43%
NC1CCCN(Cc2cccc(C(F)(F)F)c2)C1=O (stereo not given)	110.9%
CCn1cc(N2Cc3nc(N)ncc3C2=O)cn1	3.471%
CCCSCC(=O)Nc1ncn(CC(=O)NCc2ccccc2)n1	0.11%
Cn1cnnc1C1CCCN(c2nc3ccccc3o2)C1 (stereo not given)	-0.3699%
CC[C@H]1CN(S(C)(=O)=O)CC[C@H]1CC(=O)NCCSC	-2.393%
Cc1ncnc(NCC(C)N(C)c2ccccc2)c1C (stereo not given)	-9.709%
CCn1cnnc1CNC(=O)N(C)Cc1ccc2c(c1)OCO2	127.8%
O=C(Nc1cccnc1)C1CCCN(c2cc(-n3cccn3)ncn2)C1 (stereo not given)	-6.997%
CN(CCC1CCOCC1)C(=O)C1CCC(=O)N(Cc2ccccn2)C1 (stereo not given)	12.01%
COc1ccc(CN2CCNC(=O)CC2)cc1SC(F)(F)F	-6.808%
N#CCCN(Cc1ccco1)C(=O)CCCc1ccccc1	9.287%
CN(C)Cc1ccnc(C2CCCN2Cc2cc[nH]n2)n1 (stereo not given)	-4.978%
COc1cc(C(=O)NCCCc2ccccc2)on1	-0.8212%
CCOC(=O)CC1(Nc2nc(C)nc3c2cnn3C)CCCCC1	107.9%
COCC(=O)N1CCc2ccccc2C12CCNCC2.Cl	112.7%
